Experimental data reported in PubChem BioAssay (NCATS).
Values joined by “and” are separate entries in the source; they are usually repeats but may differ in a detail not shown here. Equal values may be shown once. Inconclusive results are not listed. A call without a number means that no potency is given here. Active and inactive are the calls of the source. Unless noted, calls come from the whole dose curve; as a rule, active = well fitted curve in the direction sought with a large enough effect; inconclusive = small, poorly fitted or top-dose-only effect, or another doubt; inactive = no such curve, though single readings can be large; an effect the other way counts as inactive or inconclusive.

Legend:
[1] = Cell Viability - LYMP2-001 (AID 921);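 note: cells exposed to compound for 24 h at 37 °C; nearly all actives have a fitted effect of over 70% in size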; note: potency is the fitted concentration of half-maximal effect
In short: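 Steps: seed 2500 lymphoblastoid cells/well; 5 hr, 37 C; add compound; 24 hr, 37 C; CellTiter-Glo reagent, 30 min room temperature; read luminescence. Concentration-response modeled by Hill equation for AC50.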

[2] = MultiTox-Fluor Cytotoxicity Assay - LYMP1-001 - Dead Cells (AID 946); note: potency is the fitted concentration of half-maximal effect
In short: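 Cytotoxicity as increased dead-cell protease fluorescence (bis-AAF-R110, 485/520 nm), read 60 min after MultiTox-Fluor reagent. Human lymphoblastoid line exposed 16 h; Hill-fitted AC50, with DMSO as 0% and 15 uM tetraoctylammonium bromide as 100%.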

[3] = MultiTox-Fluor Cytotoxicity Assay - LYMP1-001 - Live Cells (AID 947); note: potency is the fitted concentration of half-maximal effect
[4] = Cell Viability - LYMP1-002 - Assay at 16 hr (AID 948); note: potency is the fitted concentration of half-maximal effect
In short: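 Seed 2500 LYMP1-002 cells per well in complete medium and hold 5 hr at 37 C. Add compound across a concentration series and incubate 16 hr at 37 C. Add CellTiter-Glo, wait 30 min at room temperature, read luminescence.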

[5] = qHTS Assay for Identification of Small Molecule Antagonists for Thrombopoietin (TPO) Signaling Pathway (AID 918); settings: TPO-dependent cell signaling reporter, antagonist mode; note: potency is the fitted concentration of half-maximal effect; nearly all actives have a fitted effect of over 60% in size
In short: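 Antagonist mode at EC50 TPO (26 pM) in IL-3-free medium; murine Ba/F3 cells with human TPO receptor and GPIIb-promoter luciferase, 24 hrs at 37 C before luminescent detection.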

[6] = biological target: Muscarinic acetylcholine receptor M1 (Rattus norvegicus) (UniProt P08482); experiment: qHTS Assay for Antagonists of Acetylcholine Muscarinic M1 Receptor: Kinetic Measurement of Intracellular Calcium Response (AID 943); note: nearly all actives have a fitted effect of over 75% in size; note: potency is the fitted concentration of half-maximal effect
Muscarinic acetylcholine receptor M1 (Rattus norvegicus), sequence (P08482 whole entry, looked up): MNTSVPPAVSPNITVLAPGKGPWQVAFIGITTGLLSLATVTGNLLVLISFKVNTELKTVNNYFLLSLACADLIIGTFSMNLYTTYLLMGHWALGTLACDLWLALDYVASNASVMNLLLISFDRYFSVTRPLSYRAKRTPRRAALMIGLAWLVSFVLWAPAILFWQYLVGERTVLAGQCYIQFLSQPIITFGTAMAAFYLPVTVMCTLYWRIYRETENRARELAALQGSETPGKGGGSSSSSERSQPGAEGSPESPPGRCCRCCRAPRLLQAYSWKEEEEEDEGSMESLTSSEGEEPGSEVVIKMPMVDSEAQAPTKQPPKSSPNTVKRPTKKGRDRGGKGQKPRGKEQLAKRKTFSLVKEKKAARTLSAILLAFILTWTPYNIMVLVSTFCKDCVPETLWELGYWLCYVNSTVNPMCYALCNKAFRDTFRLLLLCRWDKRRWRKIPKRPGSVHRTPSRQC
In short: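 Quantitative HTS in CHO-M1 (rat receptor) cells: 10 min compound exposure ahead of 100 nM carbachol, Fluo-4 fluorescence followed 4 min, value expressed as peak-to-basal ratio.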

[7] = biological target: Muscarinic acetylcholine receptor M1 (Rattus norvegicus) (UniProt P08482); experiment: qHTS Assay for Antagonists of Acetylcholine Muscarinic M1 Receptor: Measurement of IP-One Response (AID 944); note: nearly all actives have a fitted effect of over 75% in size; note: potency is the fitted concentration of half-maximal effect
In short: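 Antagonism was measured as loss of carbachol-driven (EC80) IP1 accumulation in CHO cells carrying rat M1, using a homogeneous IP-One TR-FRET kit read at 620 and 665 nm.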

[8] = biological target: Pyruvate kinase (Leishmania mexicana) (UniProt Q27686); experiment: qHTS Validation Assay for Inhibitors of Leishmania Mexicana Pyruvate Kinase (AID 945); note: potency is the fitted concentration of half-maximal effect
Pyruvate kinase (Leishmania mexicana), sequence (Q27686 2-499 E452W): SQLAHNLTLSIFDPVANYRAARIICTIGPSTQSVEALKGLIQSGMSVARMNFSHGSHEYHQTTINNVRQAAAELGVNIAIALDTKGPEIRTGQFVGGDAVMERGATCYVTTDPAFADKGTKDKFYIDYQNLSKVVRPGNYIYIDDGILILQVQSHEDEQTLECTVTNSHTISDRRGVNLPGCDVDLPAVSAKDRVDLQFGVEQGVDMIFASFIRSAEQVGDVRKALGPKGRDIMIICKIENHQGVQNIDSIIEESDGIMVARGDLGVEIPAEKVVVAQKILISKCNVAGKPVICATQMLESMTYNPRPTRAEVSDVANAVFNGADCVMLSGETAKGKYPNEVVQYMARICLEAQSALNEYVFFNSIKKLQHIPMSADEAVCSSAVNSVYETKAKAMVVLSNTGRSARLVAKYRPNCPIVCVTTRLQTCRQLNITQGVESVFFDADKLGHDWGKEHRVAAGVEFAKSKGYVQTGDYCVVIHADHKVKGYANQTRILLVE
In short: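 Eight-point qHTS titrations; enzyme 0.2 nM LmPYK (E451W mutant); substrates 0.5 mM PEP, 0.1 mM ADP; 7 mM MgCl2; 1 h room temperature; PKLight luminescence normalized to neutral control.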

[9] = biological target: Pyruvate kinase PKM (Homo sapiens) (UniProt P14618); experiment: qHTS Assay for Activators of Human Muscle Pyruvate Kinase (AID 954; active = well fitted curve in the direction sought with a large enough effect, not every such curve was filed as active)
Pyruvate kinase PKM (Homo sapiens), sequence (P14618 whole entry, looked up): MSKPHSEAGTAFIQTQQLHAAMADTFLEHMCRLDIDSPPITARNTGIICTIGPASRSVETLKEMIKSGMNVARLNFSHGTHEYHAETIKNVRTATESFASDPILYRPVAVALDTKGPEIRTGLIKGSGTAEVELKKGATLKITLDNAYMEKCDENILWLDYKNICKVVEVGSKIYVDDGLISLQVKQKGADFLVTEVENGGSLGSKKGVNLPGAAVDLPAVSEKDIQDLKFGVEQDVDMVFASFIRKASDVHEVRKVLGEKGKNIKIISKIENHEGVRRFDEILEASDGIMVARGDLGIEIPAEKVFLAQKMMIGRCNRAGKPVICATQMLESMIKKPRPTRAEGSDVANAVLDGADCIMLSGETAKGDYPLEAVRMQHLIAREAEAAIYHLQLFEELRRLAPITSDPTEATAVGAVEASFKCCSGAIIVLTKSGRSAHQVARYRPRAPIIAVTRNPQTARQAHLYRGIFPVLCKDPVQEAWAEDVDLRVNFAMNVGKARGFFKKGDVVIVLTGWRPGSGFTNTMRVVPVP
In short: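 ATP production by PKM2 detected via luciferase luminescence after 1 h room-temperature reaction (0.1 nM enzyme, PEP at Km 0.5 mM, ADP 0.1 mM, pH 7.2 imidazole buffer). Inhibition scaled to no-enzyme control; activation referenced to 0.3 nM enzyme wells.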

[10] = Confirmation and Secondary Assay for Modulators of Hemoglobin Beta Chain Splicing at IVS2 705 locus (AID 930);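 note: HeLa cells stably expressing the EGFP-705 splicing reporter; GFP fluorescence per well restored by corrected splicing of the IVS2-705 intron in EGFP; series mostly up to about 46 µM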
In short: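 HeLa IVS2-705 EGFP reporter cells, 500/well, compound 2 d at 37C; correct splicing yields fluorescent EGFP. Control: 500 nM antisense PNA. Read-out: total peak GFP intensity.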

[O]=[Cd]
Potency [1]: inactive
Potency [2]: inactive
Potency [3]: inactive
Potency [4]: inactive

Cc1c2ccncc2c(C)c2c1[nH]c1ccccc12
Potency [5]: 10 µM (active)
Potency [6]: inactive
Potency [7]: 25.1 µM (active)
Potency [8]: inactive
outcome [9]: inactive

[Cl-].[Cl-].[Hg+2]
Potency [1]: 0.794 µM (active)
outcome [10]: inactive
Potency [3]: 31.6 µM (active)
Potency [4]: 10 µM (active)

COc1ccc2c(c1OC)C(=O)OC2C1c2cc3c(cc2CCN1C)OCO3 (configuration not stated)
Potency [1]: inactive
outcome [10]: inactive
Potency [2]: inactive
Potency [3]: inactive
Potency [4]: inactive

O=C1CCO1
Potency [1]: inactive
outcome [10]: inactive
Potency [2]: inactive
Potency [3]: inactive
Potency [4]: inactive

O=CC=O
Potency [1]: inactive
Potency [2]: inactive
Potency [3]: inactive
Potency [4]: inactive

CC(C)(C)c1cc(C=C(C#N)C#N)cc(C(C)(C)C)c1O
Potency [5]: 1.58 µM (active)
Potency [7]: 1.41 µM (active)
Potency [8]: inactive
outcome [9]: inactive

C[C@H]1CCC[C@H](O)CCCCCc2cc(O)cc(O)c2C(=O)O1
Potency [1]: inactive
Potency [2]: inactive
Potency [3]: inactive
Potency [4]: inactive

Clc1ccccc1Cl
Potency [1]: inactive
Potency [2]: inactive
Potency [3]: inactive
Potency [4]: inactive

O=C/C=C/c1ccccc1
Potency [1]: inactive
Potency [2]: inactive
Potency [3]: inactive
Potency [4]: inactive

CCOC(=O)c1ccccc1C(=O)OCC
Potency [1]: inactive
Potency [2]: inactive
Potency [3]: inactive
Potency [4]: inactive

CN1CCc2cc(O)cc3c2[C@H]1Cc1ccc(O)c(O)c1-3
Potency [5]: 10 µM (active)
Potency [8]: inactive

CCCCCCCCOC(=O)c1ccccc1C(=O)OCCCCCCCC
Potency [1]: inactive
Potency [2]: inactive
Potency [3]: inactive
Potency [4]: inactive

S=C=S
Potency [1]: inactive
Potency [2]: inactive
Potency [3]: inactive
Potency [4]: inactive

NNC(N)=O
Potency [1]: inactive
Potency [8]: inactive
Potency [2]: inactive
Potency [3]: inactive
Potency [4]: inactive
outcome [9]: inactive

ClC=C(Cl)Cl
Potency [1]: inactive
Potency [2]: inactive
Potency [3]: inactive
Potency [4]: inactive

COC1=CC(=O)O[C@@H](/C=C/c2ccccc2)C1
Potency [1]: inactive
Potency [2]: inactive
Potency [3]: inactive
Potency [4]: inactive

O=C1C2CC=CCC2C(=O)N1SC(Cl)(Cl)Cl (configuration not stated)
Potency [1]: 2 µM (active) and 5.01 µM (active)
Potency [2]: 10 µM (active)
Potency [3]: 12.6 µM (active)
Potency [4]: 7.94 µM (active) and 10 µM (active)

CCCCCl
Potency [1]: inactive
Potency [2]: inactive
Potency [3]: inactive
Potency [4]: inactive

O=[N+]([O-])c1ccccc1
Potency [1]: inactive
Potency [2]: inactive
Potency [3]: inactive
Potency [4]: inactive

Oc1cc(Cl)c(Cl)cc1Cl
Potency [1]: inactive
Potency [2]: inactive
Potency [3]: inactive
Potency [4]: inactive

c1ccc2c(c1)[I+]c1ccccc1-2
Potency [5]: 0.0398 µM (active)
Potency [7]: inactive
Potency [8]: inactive
outcome [9]: inactive

NC(=O)CI
Potency [5]: 3.16 µM (active)
Potency [6]: inactive
Potency [8]: inactive
outcome [9]: inactive

[O]=[Cr](=[O])([OH])[O][Cr](=[O])(=[O])[OH]
Potency [1]: 12.6 µM (active) and 6.31 µM (active)
Potency [2]: inactive
Potency [3]: inactive
Potency [4]: inactive

CC(C)CCON=O
Potency [1]: inactive
Potency [2]: inactive
Potency [4]: inactive

COc1ccc2c(c1)/C(=C/c1cnc[nH]1)C(=O)N2
Potency [5]: 10 µM (active)
Potency [6]: inactive
Potency [8]: inactive
outcome [9]: inactive

CCCN1CCc2cc(O)cc3c2[C@H]1Cc1ccc(O)c(O)c1-3
Potency [5]: 10 µM (active)
Potency [8]: inactive
outcome [9]: inactive

C=CCN=C=S
Potency [1]: inactive
Potency [2]: inactive
Potency [3]: inactive
Potency [4]: inactive

C[N+]1(C)[C@@H]2CC[C@H]1CC(OC(=O)c1c[nH]c3ccccc13)C2 (some centres not stated)
Potency [5]: 10 µM (active)
Potency [8]: inactive
outcome [9]: inactive

O=Cc1ccco1
Potency [1]: inactive
Potency [2]: inactive
Potency [3]: inactive
Potency [4]: inactive

ClC(Cl)(Cl)Cl
Potency [1]: inactive
Potency [2]: inactive
Potency [3]: inactive
Potency [4]: inactive

O=C(O)C(Cl)(Cl)Cl
Potency [1]: inactive
Potency [2]: inactive
Potency [3]: inactive
Potency [4]: inactive

CC(C)(C)c1cc(O)ccc1O
Potency [1]: 39.8 µM (active)
Potency [2]: inactive
Potency [3]: inactive
Potency [4]: inactive

C[C@@H]1[C@@H]2Cc3ccc(O)cc3[C@@]1(C)CCN2CC1CC1
Potency [6]: 14.1 µM (active)
Potency [7]: 15.8 µM (active)
Potency [8]: inactive
outcome [9]: inactive

CCCC(C)C1(CC)C(=O)NC(=O)NC1=O (configuration not stated)
outcome [10]: inactive

[N-]=[N+]=CC(=O)OCC(N)C(=O)O (configuration not stated)
outcome [10]: inactive

Cc1sc2ccccc2c1CC1=NCCN1
Potency [6]: inactive
Potency [7]: inactive
Potency [8]: inactive
outcome [9]: inactive

C[C@@H]1O[C@H](C[N+](C)(C)C)CS1
Potency [6]: inactive
Potency [7]: inactive
Potency [8]: inactive
outcome [9]: inactive

O=C1C=CC(=O)C=C1
Potency [6]: inactive
Potency [7]: inactive
Potency [8]: inactive
Potency [2]: inactive
Potency [3]: inactive
Potency [4]: inactive
outcome [9]: inactive

OCc1cnc[nH]1
Potency [6]: inactive
Potency [7]: inactive
Potency [8]: inactive
outcome [9]: inactive

C[C@H]1CC[C@@H]2[C@@H](C)[C@H]3[C@H](C[C@H]4[C@@H]5CC=C6CC(O[C@@H]7O[C@H](CO)[C@H](O)[C@H](O[C@@H]8O[C@H](CO)[C@@H](O)[C@H](O)[C@H]8O)[C@H]7O[C@H]7O[C@@H](C)[C@H](O)[C@@H](O)[C@H]7O)CC[C@]6(C)[C@H]5CC[C@]34C)N2C1 (some centres not stated)
Potency [1]: inactive
Potency [3]: 31.6 µM (active)
Potency [4]: 31.6 µM (active)

C[C@]12CCC(=O)C[C@@H]1CC[C@@H]1[C@@H]2CC[C@]2(C)[C@@H](O)CC[C@@H]12
Potency [1]: inactive
Potency [3]: inactive
Potency [4]: inactive

O=C(O)c1cc[c]([Hg][Cl])cc1
Potency [6]: inactive
Potency [7]: inactive
Potency [8]: 3.98 µM (active)
outcome [9]: inactive

O=S1(=O)N(CCN2CC=C(c3c[nH]c4cc(F)ccc34)CC2)c2cccc3c2N1CCC3
Potency [6]: 15.8 µM (active)
Potency [7]: 14.1 µM (active)
Potency [8]: inactive
outcome [9]: inactive

N#CCCN
Potency [6]: inactive
Potency [7]: inactive
Potency [8]: inactive
outcome [9]: inactive

O=[N+]([O-])c1cc(O)c(O)c([N+](=O)[O-])c1
outcome [10]: inactive
Potency [6]: inactive
Potency [7]: inactive
Potency [8]: inactive
outcome [9]: inactive

CCCN(CCC)C1Cc2cc(OC)c(OC)cc2C1
Potency [6]: 1.26 µM (active)
Potency [7]: 2.51 µM (active)
Potency [8]: inactive
outcome [9]: inactive

Clc1ccc(Cl)cc1
outcome [10]: inactive

OC1CCCCC1N1CCC(c2ccccc2)CC1 (configuration not stated)
outcome [10]: inactive

COc1ccc2[nH]cc(CCN)c2c1
outcome [10]: inactive
Potency [6]: inactive
Potency [7]: inactive
Potency [8]: inactive
outcome [9]: inactive

O=c1c2ccccc2[se]n1-c1ccccc1
Potency [6]: inactive
Potency [7]: inactive
Potency [8]: 10 µM (active)
outcome [9]: inactive

C[N+](C)(C)CC#CCN1CCCC1=O
Potency [6]: inactive
Potency [7]: inactive
Potency [8]: inactive
outcome [9]: inactive

C[N+](C)(C)CC#CCOC(=O)Nc1cccc(Cl)c1
Potency [6]: inactive
Potency [7]: inactive
Potency [8]: inactive
outcome [9]: inactive

Clc1cc(I)cc(Cl)c1NC1=NCCN1
Potency [6]: 15.8 µM (active)
Potency [7]: inactive
Potency [8]: inactive
outcome [9]: inactive

C=CCC1(C(C)CCC)C(=O)N=C(S)NC1=O (configuration not stated)
outcome [10]: inactive

CN1C2CCC1CC(OC(c1ccccc1)c1ccccc1N)C2 (configuration not stated)
outcome [10]: inactive

C[CH2][Hg][S]c1ccccc1C(=O)O
outcome [10]: inactive

ClC1C(Cl)C(Cl)C(Cl)C(Cl)C1Cl (configuration not stated)
outcome [10]: inactive

CP(=O)(O)C1=CCNCC1
Potency [6]: inactive
Potency [7]: inactive
Potency [8]: inactive
outcome [9]: inactive

CCCN(CCC)[C@H]1CCc2c(F)ccc(O)c2C1
Potency [6]: 6.31 µM (active)
Potency [7]: 8.91 µM (active)
Potency [8]: inactive
outcome [9]: inactive

O=P(O)(O)C(Cl)(Cl)P(=O)(O)O
Potency [6]: inactive
Potency [7]: inactive
Potency [8]: inactive
outcome [9]: inactive

NC(Cc1ccc(N(CCCl)CCCl)cc1)C(=O)O (configuration not stated)
outcome [10]: inactive

COc1ccc(OC)c(C(O)C(C)N)c1 (configuration not stated)
outcome [10]: inactive

CC(C)Nc1ccc(Nc2ccccc2)cc1
Potency [1]: 12.6 µM (active)
Potency [3]: 31.6 µM (active)
Potency [4]: 39.8 µM (active)

CC(N)Cc1ccc(O)cc1 (configuration not stated)
outcome [10]: inactive

CN(N=O)c1cc(O)ccc1O
Potency [6]: inactive
Potency [7]: inactive
Potency [8]: inactive

O=[N+]([O-])c1ccc(F)c([N+](=O)[O-])c1
Potency [2]: inactive
Potency [3]: inactive
Potency [4]: inactive

ClCC1CO1 (configuration not stated)
Potency [2]: inactive
Potency [4]: inactive
